TRPM1 prom inh = reduces MITF-dependent TRPM1 promoter luciferase signal; AID 488899; SK-MEL-5 TRPM1 promoter luciferase, 24 h; actives 0.83% (n = 330,000); inhibition, % at 12.5 µM;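 active = mean inhibition across replicates of 60% or more, whatever share of single replicates reaches that level; inconclusive = some that reach 60%, reason not given; inactive = mean inhibition across replicates below 60%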
MITF TRPM1 HTS = MITF TRPM1 promoter activation in melanoma cells; actives 0.75% (n = 300,000); AID 588334; activation, % at 12.5 µM; SK-MEL-5 TRPM1-promoter luciferase, 24 h; % of positive control, neutral wells = 0;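 active = mean activation of at least 80% with every replicate also reaching 80%; inconclusive = mean reaches 80% but some replicate falls short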;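 also: 0% = neutral control wells and 100% = parthenolide positive control wells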
Wnt bcat act = activators of Wnt/beta-catenin signaling. Wnt/beta-catenin reporter cell assay, activator, plate reader. activation, % at 9.35 µM. actives 1.2% (n = 300,000). AID 743398; in the data active = activation above about 30%, passing the limit was not always enough; inconclusive = no clear call, values can overlap the other calls;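 also: 0% = neutral control wells and 100% = positive control wells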
EBV LMP1 NFkB = reduces LMP1-driven NF-kappaB luciferase signal; LMP1-induced NF-kappaB luciferase reporter cells, luminescence; actives 0.69% (n = 350,000); AID 504558; inhibition, % at 12.5 µM; in the data active = inhibition above about 41%; inconclusive = no clear call, values can overlap the other calls;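 also: 0% = neutral control wells and 100% = reference inhibitor control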
esBAF inh = SWI/SNF esBAF complex inhibition; mouse ES cells, Bmi1-luciferase knock-in reporter, 24 h; 100% = twice the neutral-well signal; reporter increase, % at 12.5 µM; actives 2% (n = 350,000); AID 602393; in the data active = activation above about 40%; inconclusive = no clear call, values can overlap the other calls;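 also: 0% = median of the plate's neutral control wells and 100% = double that signal; a rise in the Bmi1 reporter signal indicates esBAF inhibition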
C2C12 statin = suppressors of simvastatin-induced myotoxicity in C2C12 myotubes. ATP luminescence, 48 h; scaled: DMSO 0, geranylgeraniol control 100. rescue of ATP level, % at 7.49 µM. actives 0.78% (n = 330,000);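 active = mean ATP rescue above about 67%, or every replicate alone reaching that limit, limit read from the data, passing the limit was not always enough; inconclusive = no clear call, values can overlap the other calls; inactive = mean under the limit and some replicate under it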;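 also: myotubes were challenged with 10 µM simvastatin during compound exposure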
An asterisk follows results filed as active; ? = inconclusive; . = no result shown. In the library only some 4% were active in any assay of this set; here they are far more common.

SMILES	TRPM1 prom inh	MITF TRPM1 HTS	Wnt bcat act	EBV LMP1 NFkB	esBAF inh	C2C12 statin
O=C(c1ccco1)N1N=C(c2ccccc2O)CC1c1cccs1 (configuration not stated)	.	.	-3.8	-0.5	-6.3	70.3*
Cn1cc([N+](=O)[O-])c(C(=O)Nc2ccc(C(=O)N3CCCCC3)cc2)n1	9.3	-8.1	-1.1	6.1	.	.
NC1=NC(=O)NC1(c1ccccc1)c1ccccc1	7.9	-3.1	-3.6	48.3*	.	.
CCCCOC(=O)Cn1c(=O)c2c(nc3n2CCCCN3c2ccc(C)cc2)n(C)c1=O	10.1	-9.2	-2.2	1.8	-9.5	103.4*
O=C(NCc1cccnc1)/C(=C\c1ccc(-c2ccc(Br)cc2)o1)S(=O)(=O)c1ccccc1	99.6*	-99.7	-12.4	63.2*	.	.
Cc1ccccc1C(=O)Nc1ccc2c(c1)OCCO2	9.5	-7.8	-1.9	31.6	-45.1	1.6
C/C(=N\N=C(/N)SC1CC(=O)N(c2cccc(Cl)c2)C1=O)c1cccs1 (configuration not stated)	2.5	1.2	-3.1	-8.5	-0.2	-0.7
C/C(=N\OCC(=O)Nn1c(=O)[nH]c2ccccc2c1=O)c1cccs1	8.2	-7.1	-1.3	3.5	.	.
O=C(NCCc1cccs1)C1CC(c2ccc([N+](=O)[O-])cc2)=NO1 (configuration not stated)	-85.1	90.5*	34.4*	-17.5	58.8*	6.4
c1ccc(-c2nc3ccccc3[nH]2)nc1	-65.4	63.9	20.3	-8.9	18.6	-22.3
Cc1cc(/C=N/n2cnnc2)c(C)n1-c1ccc(Cl)cc1Cl	9.4	-8.9	.	-1.6	8.9	97.1*
O=C(CCn1c(=O)oc2ccccc21)Nc1ccc2c(c1)OCCO2	-43.9	40.8	23.1	-8.3	56.9*	10.7
O=C(Cn1ncc(Cl)c(Cl)c1=O)Nc1ccc2c(c1)OCO2	78.7*	-78.1	-25.8	-67.8	8.6	8.5
Cc1ccc(S(=O)(=O)N2CCC[C@H]2C(=O)Nc2ccccc2Cl)cc1	-9.7	5.8	-0.8	-0.2	-0.7	3.5
CCCC(=O)Nc1nc(-c2ccc(OC)cc2)cs1	-49.7	47.8	.	-16.8	67.6*	-9.4
O=C(Nc1nc2c(s1)COc1ccccc1-2)c1cccs1	.	.	1.2	-165.1	-2.6	-8.3
COC(=O)[C@H]1[C@@H](C)N(Cc2ccccc2)C(=O)N[C@H]1c1cccc(C(F)(F)F)c1	4.0	0.6	-1.9	4.9	1.6	-0.5
Cc1cccc(OCC(=O)O/N=C(\N)c2ccccn2)c1	-94.2	98.6*	12.4	-25.4	38.3	0.8
CC(C)(C)OC(=O)N1CCCN(C(=O)Nc2ccc(OC(F)(F)F)cc2)CC1	-3.2	2.8	-0.3	-4.2	4.4	-40.7
COc1cc(/C=N/NC(=O)c2ccncc2)ccc1OCC(=O)Nc1ccccc1	-98.3	99.0*	17.0	-13.7	28.3	5.5
CCOC(=O)c1nnsc1NC(=O)Nc1ccc(OC)cc1	5.8	-3.8	3.0	8.7	-3.2	-5.1
O=C(CNC(=S)NC(=O)C1CCCCC1)c1ccccc1	-87.9	87.0*	-0.3	-30.5	20.9	-34.9
O=C(c1ccc(CS(=O)Cc2ccccc2Cl)o1)N1CCN(c2cccc(Cl)c2)CC1 (configuration not stated)	0.7	-4.6	-1.6	69.6*	-4.0	30.4
CN(Cc1ccccc1)C1=CC(=[N+]2CCCCC2)CC(C)(C)C1	77.1*	-74.4	-6.8	43.7*	-23.0	-774.7
O=C(N/N=C/c1cc([N+](=O)[O-])ccc1N1CCNCC1)c1ccc([N+](=O)[O-])cc1	83.9*	-84.4	.	2.4	21.2	2.0
SMILES	TRPM1 prom inh	MITF TRPM1 HTS	Wnt bcat act	EBV LMP1 NFkB	esBAF inh	C2C12 statin
Clc1ccc(-c2cn3c(n2)SCC3)cc1	-75.9	79.7	46.8*	-37.6	56.1*	-1.0
O=c1cc(-c2cccs2)oc2ccc(Cl)cc12	-56.5	57.9	10.0	-14.6	35.7	30.5
Cc1ccc(S(=O)(=O)Nc2ccc3c(c2)CC(=O)N([C@@H](C)CO)C[C@@H](C)[C@H](CN(C)Cc2ccc(Oc4ccccc4)cc2)O3)cc1	.	.	.	.	3.3	83.1*
COc1ccc2nc(NC(=O)c3c(C)noc3C)sc2c1	.	.	34.8*	-11.9	25.4	-11.7
C[C@H]1CCCCO[C@@H](CN(C)C(=O)Nc2ccc(C(F)(F)F)cc2)[C@@H](C)CN([C@@H](C)CO)C(=O)c2cc(NS(=O)(=O)c3ccc(F)cc3)ccc2O1	.	.	.	.	-4.4	.
COc1ccc2oc(=N)c(C(=O)Nc3cccc(C)c3C)cc2c1	-86.7	70.2	-4.0	-40.0	79.6*	6.0
COCCn1c(C)cc(C(=O)CSc2nc3ccccc3o2)c1C	-27.4	24.1	22.9	-13.7	8.0	85.4*
O=[N+]([O-])c1cccc(N/N=C/c2cc([N+](=O)[O-])ccc2O)c1	-17.3	22.6	4.2	-25.1	.	.
COc1ccccc1-c1ccc([C@H]2[C@@H](CO)N(C(=O)NC3CCCCC3)[C@H]2C#N)cc1	.	.	.	.	59.4*	-3.6
CC(=O)c1cccc(NCC(=O)c2ccc(C)c([N+](=O)[O-])c2)c1	3.5	-4.5	-1.9	0.3	-2.6	16.4
COc1cc2c(cc1NC(=O)C1CCCO1)oc1ccccc12 (configuration not stated)	-29.9	32.9	-3.7	-94.4	57.5*	.
O=C(CC1C=CCC1)Nc1ccccc1 (configuration not stated)	-11.1	14.4	-2.2	-2.6	21.4	-2.9
Cc1nn(CC(=O)NCCc2ccccc2)c(=O)c2ccccc12	-4.2	3.7	.	1.0	-4.8	136.8*
CCOC(=O)c1cnn(-c2ccccn2)c1N	-101.0	102.3*	.	-10.5	39.8	-4.4
COc1ccc(CNc2ccc(-c3ccccc3OC)nn2)cc1	-26.9	.	.	-3.4	33.7	6.5
CCN(CC)C(=O)CSc1nnc(-c2ccccc2)n1-c1ccccc1	6.7	-4.2	.	-1.2	4.3	6.6
CC(=NNC(=S)N(Cc1ccccn1)Cc1ccccn1)c1cnccn1	79.8*	-78.9	-6.6	81.3*	.	.
CN(C)CCCn1c(SCC(=O)Nc2nc(-c3cccc(Br)c3)cs2)nc2ccccc2c1=O	63.1*	-61.5	4.0	-16.5	28.1	-3.7
O=C(O)c1ccccc1N=Nc1ccc(O)cc1	-0.4	-2.0	5.2	-4.2	-1.4	-3.4
CCS(=O)(=O)N1CCC(c2nc(-c3ccc(C)cc3)no2)CC1	-43.1	49.3	.	-16.8	?	-25.2
O=C(O)CC(CC(=O)Nc1ccc(-c2ccccc2)cc1)c1ccccc1 (configuration not stated)	-3.2	2.1	0.8	-0.2	4.8	-4.9
COc1ccc(OC)c(S(=O)(=O)NCc2ccccc2)c1	-6.7	13.8	-4.1	-2.6	3.1	2.0
Cc1cc(C)n(-c2nc(-c3ccc(Cl)cc3)cs2)n1	-39.4	36.0	-0.5	-33.3	51.4*	-13.7
CN(C)c1ccc(NC(=O)c2ccc(Cn3cc([N+](=O)[O-])cn3)cc2)cc1	-39.5	44.3	-0.9	-32.1	56.8*	-18.8
Cc1ccc(CSc2ccc(-c3ccco3)nn2)cc1	-49.6	49.7	21.2	-28.7	?	5.3
CC(=O)OCCc1c2ccccc2c(CCCN(C)C)c2ccccc12	-1.8	1.6	3.0	-0.6	.	.
COc1cc(NC(=O)c2cc3ccccc3o2)ccc1NC(=O)c1ccco1	-4.1	4.4	1.5	11.7	10.8	-8.9
